HepG2 viability: counter-screen for TGF-b inhibitors: cytotoxicity in HepG2 cells. HepG2 CAGA-GFP viability, ATP luminescence, 18 h. Potency, µM (highest dose often 46.1 µM), for the others: top-dose activity change, negative = cytotoxicity, usual class: cytotoxic. 0.76% of 410,000 active; note: potency is the fitted concentration of half-maximal effect
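HepG2 CAGA-GFP cells (1000/well, DMEM with 1% FBS) received compound, then TGF-beta at 500 pg/mL final, and were incubated 18 hours at 37 degrees C. Viability was read by CellTiter-Glo luminescence. Media-only wells were set as complete cell-killing and DMSO as no toxicity.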
ASM inhibitor: inhibitors of human secretory acid sphingomyelinase. P17405. placental ASM, HMU-PC fluorogenic substrate, 60 min. Potency, µM (top dose mostly 57.5 µM), for the others: top-dose activity change, negative = inhibition, usual class: inhibitors. 0.006% of 340,000 active. AID 504937; note: potency is the fitted concentration of half-maximal effect
Target sequence (P17405 47-631 limits assumed): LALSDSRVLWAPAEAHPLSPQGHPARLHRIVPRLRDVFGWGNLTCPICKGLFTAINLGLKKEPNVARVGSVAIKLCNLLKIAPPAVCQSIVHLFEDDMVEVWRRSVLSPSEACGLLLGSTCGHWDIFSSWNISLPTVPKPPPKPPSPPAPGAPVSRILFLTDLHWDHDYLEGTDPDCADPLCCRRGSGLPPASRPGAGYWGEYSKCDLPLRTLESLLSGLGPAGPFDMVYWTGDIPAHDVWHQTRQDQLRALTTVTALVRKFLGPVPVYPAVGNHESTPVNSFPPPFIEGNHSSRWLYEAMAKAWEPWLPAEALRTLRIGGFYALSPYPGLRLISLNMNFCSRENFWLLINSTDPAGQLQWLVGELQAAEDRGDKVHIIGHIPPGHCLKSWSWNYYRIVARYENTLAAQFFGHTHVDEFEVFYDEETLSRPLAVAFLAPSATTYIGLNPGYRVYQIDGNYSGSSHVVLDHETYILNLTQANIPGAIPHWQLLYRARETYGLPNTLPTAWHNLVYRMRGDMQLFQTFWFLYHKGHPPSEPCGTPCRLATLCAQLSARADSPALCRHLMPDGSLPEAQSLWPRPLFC
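Fluorescence read-out (Ex 386 nm, Em 447 nm) after stopping the reaction at pH 10. Enzyme: ASM from human placenta; substrate HMU-PC0, 9 uM final; 60 min, 37 °C. Compound preincubation 10 min, ambient temperature.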
TGFb inhibitor: TGF-b pathway inhibition | HepG2 CAGA-GFP TGF-b/SMAD3 reporter, GFP fluorescence, 18 h; TGF-beta stimulated, 500 pg/mL final | Potency, µM (series often up to 46.1 µM), without a hit: top-dose activity, negative = inhibition, actives largely listed as inhibitors | 1.2% of 410,000 active; note: potency is the fitted concentration of half-maximal effect; % is set by controls: 0 for no effect and ±100 for the full control effect; nearly all actives have a fitted effect of over 65% in size
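HEPG2 CAGA-GFP reporter cells (1000/well, DMEM with 1% FBS) received compounds, then recombinant TGF-beta at 500 pg/mL final for 18 hours at 37 degrees C. Per-cell GFP summed per well was normalised to unstimulated and stimulated DMSO controls before curve fitting.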
TDP1 cell noCPT: qHTS for Inhibitors of human tyrosyl-DNA phosphodiesterase 1 (TDP1): qHTS in cells in absence of CPT; DT40 Tdp1-/- hTDP1 cells, no CPT, ATP luminescence, 48 h; Potency, µM (doses to about 46.2 µM), for the others: at the top dose activity change, negative = growth inhibition, most hits filed as inhibitors; 15% of 420,000 active; AID 686978, 2013; note: potency is the fitted concentration of half-maximal effect; % is set by controls: 0 for no effect and ±100 for the full control effect; nearly all actives have a fitted effect of over 55% in size
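Cells were dispensed at 400 per well, compounds added by pin tool, plates incubated ≥48 hr at 37 °C, then CellTiter-Glo added for 30 min at room temperature before luminescence reading. Line: DT40 Tdp1-/- complemented with hTDP1; camptothecin omitted.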
IL1B secr inh: inhibitors of inflammasome signaling (IL-1 beta secretion). THP-1 LPS/ATP IL-1B secretion, AlphaLISA, 16 h; hits give low values. activity change, % at 57.5 µM. 4.7% of 360,000 active. AID 743279; in the data active = activity change below about -50%; inconclusive = mostly about -30% to -49%; note: % is set by controls: 0 for no effect and ±100 for the full control effect
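Secreted IL-1B measured by AlphaLISA bead assay after 16 h compound exposure of THP-1 cells; compounds (final up to 57.5 uM) added 1 h before LPS (250 ng/mL) and ATP (1.25 mM) stimulation; lower signal means less secretion.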
TDP1 cell CPT: DT40-hTDP1 cell growth loss with CPT; Potency, µM (series often up to 46.2 µM), for the others: at the top dose activity change, negative = growth inhibition, actives largely listed as inhibitors; chicken DT40 Tdp1-/-;hTDP1 cells + 20 nM CPT, ATP luminescence, 48 h; 12% of 420,000 active; note: potency is the fitted concentration of half-maximal effect; % is set by controls: 0 for no effect and ±100 for the full control effect; nearly all actives have a fitted effect of over 55% in size
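Cell growth measured by CellTiter-Glo luminescence after a minimum 48 h, 37 C compound exposure with 20 nM CPT in Tdp1-knockout DT40 cells stably expressing hTDP1, seeded 400/well; qHTS titration format.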
* hit, by the source's call. The list is not random: actives were taken first. Their share in the collection is about 19%. Unless noted, calls come from the whole dose curve; as a rule, active = well fitted curve in the direction sought with a large enough effect; inconclusive = small, poorly fitted or top-dose-only effect, or another doubt; inactive = no such curve, though single readings can be large; an effect the other way counts as inactive or inconclusive.

`CC(C)C[C@H](NC(=O)c1[nH]cnc1C(=O)N[C@@H](Cc1ccccc1)C(=O)OC(C)(C)C)C(=O)OCc1ccccc1` gave HepG2 viability -6%, ASM inhibitor -4%, TGFb inhibitor inconclusive, TDP1 cell noCPT 23µM*, IL1B secr inh -6 and TDP1 cell CPT inconclusive.
For Cc1c(NC(=O)C(C)OC(=O)COc2ccccc2)c(=O)n(-c2ccccc2)n1C (stereo not given) the results were HepG2 viability 5%, ASM inhibitor -1%, TGFb inhibitor 6%, TDP1 cell noCPT -14%, IL1B secr inh 28 and TDP1 cell CPT 19%.
`Clc1cccc(-c2nc(NCCN3CCOCC3)c3ccccc3n2)c1` gave HepG2 viability -33%, ASM inhibitor -2%, TGFb inhibitor -31%, TDP1 cell noCPT inconclusive, IL1B secr inh -86* and TDP1 cell CPT inconclusive.
Screening COCCn1c(-c2ccco2)nc2nc3ccccc3nc21 returned HepG2 viability -15%, ASM inhibitor inactive, TGFb inhibitor -14%, TDP1 cell noCPT -27%, IL1B secr inh -5 and TDP1 cell CPT -27%.
For CC(C)Cn1cc(NC(=O)NCc2ccc(Cl)cc2)c2ccccc2c1=O the results were HepG2 viability -18%, TGFb inhibitor -3%, TDP1 cell noCPT 18µM* and TDP1 cell CPT inconclusive.
`COc1cccc(CNc2nc3cc(-c4ccc(F)cc4)sc3c(=O)n2C)c1` gave HepG2 viability 4%, TGFb inhibitor -14%, TDP1 cell noCPT -8%, IL1B secr inh 38 and TDP1 cell CPT 4%.
`CCCN1CNc2c(c(=O)[nH]c(=S)n2CCc2cccc(C)c2C)C1` gave TDP1 cell noCPT 13µM* and TDP1 cell CPT inconclusive.
Screening COc1ccc(-c2cc(C(F)(F)F)nc(SCC(=O)NCc3ccc(OC)c(OC)c3)n2)cc1 returned HepG2 viability 3%, TGFb inhibitor 13%, TDP1 cell noCPT inconclusive and TDP1 cell CPT 23µM*.
`O=C(CSc1nnc2scc(-c3ccccc3)n12)Nc1nsc(-c2ccc(Cl)cc2)n1` gave HepG2 viability -30%, ASM inhibitor -5%, TGFb inhibitor 3%, TDP1 cell noCPT 21µM*, IL1B secr inh 33 and TDP1 cell CPT 16µM*.
Screening Cc1cccc(C)c1NC(=O)Nc1nc(CN(C)C)cs1 returned HepG2 viability -17%, TGFb inhibitor -20%, TDP1 cell noCPT -13%, IL1B secr inh 5 and TDP1 cell CPT -7%.
For O=S(=O)(CCSc1ccccn1)c1nc2ccccc2s1 the results were HepG2 viability 10µM*, ASM inhibitor 1%, TGFb inhibitor 8.9µM*, TDP1 cell noCPT 5.2µM*, IL1B secr inh -106* and TDP1 cell CPT 2.3µM*.
Screening C=CCn1cnc2c(nnn2-c2ccc(Cl)cc2)c1=O returned HepG2 viability 6%, ASM inhibitor 1%, TGFb inhibitor 17%, TDP1 cell noCPT -11%, IL1B secr inh -16 and TDP1 cell CPT 3%.
For Cc1sc2ncn(CC(=O)NCCCC(=O)N3CCCCC3)c(=O)c2c1C the results were HepG2 viability -5%, ASM inhibitor 0%, TGFb inhibitor -2%, TDP1 cell noCPT -1%, IL1B secr inh 23 and TDP1 cell CPT inconclusive.
For CCC(c1nnnn1C(C)(C)CC)N(CCCO)Cc1cc2cc(C)cc(C)c2[nH]c1=O (stereo not given) the results were HepG2 viability 18%, ASM inhibitor -2%, TGFb inhibitor 6%, TDP1 cell noCPT 21µM*, IL1B secr inh inconclusive and TDP1 cell CPT inconclusive.
COc1ccc2c(c1)c1c(c(=O)n(-c3ccc(C)cc3)c(=O)n1CC(=O)N1CCCC1)n2C was read as HepG2 viability -3%, TGFb inhibitor -2%, TDP1 cell noCPT 21µM* and TDP1 cell CPT 16µM*.
`COc1cc(C(O)c2nc(-c3cccc4cccnc34)cs2)ccc1F` (stereo not given) gave HepG2 viability -8%, TGFb inhibitor 0%, TDP1 cell noCPT inconclusive, IL1B secr inh 0 and TDP1 cell CPT inconclusive.
`Cc1cc(O)c2c(O)c3c(O)cccc3cc2c1` gave TDP1 cell noCPT -24% and TDP1 cell CPT -6%.
`COc1ccc(-c2cc(C3CCN(Cc4ccc([N+](=O)[O-])cc4)CC3)[nH]n2)cc1` gave HepG2 viability 16%, ASM inhibitor -2%, TGFb inhibitor 7%, TDP1 cell noCPT inconclusive, IL1B secr inh -84* and TDP1 cell CPT -25%.
Screening COc1ccc(-c2nc3c(C)cc(Br)cn3c2Cc2cccc(F)c2)cc1OC returned HepG2 viability -23%, TGFb inhibitor inconclusive, TDP1 cell noCPT inconclusive, IL1B secr inh inconclusive and TDP1 cell CPT inconclusive.
For Cc1cc(=O)n2[nH]c(-c3ccc(Cl)cc3)cc2n1 the results were HepG2 viability -31%, ASM inhibitor -3%, TGFb inhibitor -15%, TDP1 cell noCPT 21µM*, IL1B secr inh 4 and TDP1 cell CPT 18µM*.
Screening CCN(CC)S(=O)(=O)c1ccc(NC(=O)CCN2C(=O)C3CC=CCC3C2=O)cc1 (stereo not given) returned HepG2 viability 4%, ASM inhibitor -1%, TGFb inhibitor -3%, TDP1 cell noCPT -15%, IL1B secr inh -9 and TDP1 cell CPT -12%.
Screening CC(c1ccccc1)n1cc2c(c1-c1ccccc1Br)c(=O)n(C)c(=O)n2C (stereo not given) returned HepG2 viability -30%, TGFb inhibitor inconclusive, TDP1 cell noCPT 18µM* and TDP1 cell CPT 16µM*.
Screening Cn1c(/C=C/c2ccccc2)nc2ccccc21 returned HepG2 viability 4%, ASM inhibitor 390%, TGFb inhibitor -7%, TDP1 cell noCPT 16µM*, IL1B secr inh 19 and TDP1 cell CPT inconclusive.
For C[C@@H]1CCCCO[C@H](CN(C)S(=O)(=O)c2cccs2)[C@@H](C)CN([C@H](C)CO)C(=O)c2cc(NC(=O)C3CCCCC3)ccc2O1 the results were HepG2 viability -2%, TGFb inhibitor 30%, TDP1 cell noCPT 26µM*, IL1B secr inh -4 and TDP1 cell CPT 18µM*.
`O=C(N/N=C/c1ccc(O)c(O)c1O)/C(=C/c1ccc([N+](=O)[O-])cc1)NC(=O)c1ccccc1` gave HepG2 viability -10%, ASM inhibitor inconclusive, TGFb inhibitor -24%, TDP1 cell noCPT 5.8µM*, IL1B secr inh 20 and TDP1 cell CPT 4.6µM*.
`CC(Oc1ccc(Cl)cc1Cl)C(=O)NN=C1CCN(C)CC1` (stereo not given) gave HepG2 viability -6%, ASM inhibitor 0%, TGFb inhibitor -5%, TDP1 cell noCPT -24%, IL1B secr inh -18 and TDP1 cell CPT -13%.
